The test has as its target CRYGS. Kind of test: pooled miR-30 sensor sort-seq; sequence = guide strand. The note with it: shRNA.
Consider TCGCATGTGAAATTGCTCCATG, for which the sensor-assay potency score (higher = more potent) was -0.662.

TATGTGTGGAAATCTGCACAGT showed a sensor-assay potency score (higher = more potent) of -0.978. The same measure for AAGATCTGAATCTTATACTGGC: 0.642; for TTCATAGAAAGTAATCTTGGTT: -0.0295; for TGAAATTGCTCCATGATGGAAG: -0.169. Then TATACTGGCCTCCACTAGGCAG, with -0.983; and TTAATGGAGTTGCAGCGACTTA, with -1.8; and TTTCATACATCTGACCACTAAA, with -1.27. As to TTGAAAATTTTTGTCTTCATAG, the sensor-assay potency score (higher = more potent) is -1.17. The same measure for TTCGGTGGTTTCATACATCTGA: 0.37. The same measure for AAAGATCTGAATCTTATACTGG: 0.0834; for TAATGGAGTTGCAGCGACTTAG: -1.4; for TCCACTTTAATGGAGTTGCAGC: -1.52. The same measure for TGAACAGCTCTGCAGGAGCTGA: -1.21; for TGGAGTTGCAGCGACTTAGGTA: -0.835; for TTTCTCAAAGATCTGAATCTTA: 0.174.

For the origin of these results see the OligoGym collection.
Also: reference of the scale not given here.
